This is an account of results in the supplement of paper PMC12645437, “Orthogonal IMiD-Degron Pairs Induce Selective Protein Degradation in Cells” (ACS Chemical Biology, 2025).

Over roughly 8,300 sequences, “log2 fold change of degron read counts, EGFP-low vs EGFP+ sorted cells (limma voom), compound-induced degradation” has its median near -1.1; the highest 2% begin near 3.2. The full list was thinned out, with the highest values kept by preference.

For the test, the target named is T1, CRBN, Q96SW2.
T1 chain: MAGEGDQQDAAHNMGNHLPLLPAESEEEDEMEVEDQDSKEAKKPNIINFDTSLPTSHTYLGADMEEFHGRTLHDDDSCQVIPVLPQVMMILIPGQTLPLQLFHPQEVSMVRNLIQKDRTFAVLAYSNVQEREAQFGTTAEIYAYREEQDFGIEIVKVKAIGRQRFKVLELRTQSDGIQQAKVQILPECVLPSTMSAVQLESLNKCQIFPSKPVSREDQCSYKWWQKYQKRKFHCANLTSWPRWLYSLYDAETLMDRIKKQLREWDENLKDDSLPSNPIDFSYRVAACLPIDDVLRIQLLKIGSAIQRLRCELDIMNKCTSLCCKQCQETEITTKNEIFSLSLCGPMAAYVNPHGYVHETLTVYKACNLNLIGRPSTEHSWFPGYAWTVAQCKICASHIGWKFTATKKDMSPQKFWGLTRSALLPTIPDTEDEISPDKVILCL
In words: log2 fold change of degron read counts, EGFP-low vs EGFP+ sorted cells (limma voom), compound-induced degradation; higher = more compound-induced degradation of the degron-EGFP fusion; degrons are variants of IKZF1/3 zinc finger 2; compound dose not given here. The settings on record: Jurkat, 18 h.

Where [1] appears, read: compound: compound 19 (5-tert-butyl-thalidomide).
The mark [2] stands for this setting: compound: compound 22 (5-morpholino-thalidomide).
Where [3] appears, read: compound: compound 33 (diphenyl IMiD analogue).
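Further: pooled lentiviral library of zinc finger degron-EGFP fusions in mCherry-positive Jurkat cells, FACS-sorted after compound exposure, with degron abundance counted by next-generation sequencing.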

B1: 46F_47V_49E_50V_52G_53A_54W_55F_67L_, Q9UKT9 (peptide)
chain: FVCEVCGAWFTQKGNLLRHIKL
On to B1, for which the “log2 fold change of degron read counts” value was -1.7 under setting [1], -0.89 under setting [2], 0.622 under setting [3] and 0.0931 (compound: thalidomide).

B2: 46F_47L_49D_50Q_52G_53A_54M_55F_67L_, Q9UKT9 (peptide)
chain: FLCDQCGAMFTQKGNLLRHIKL
Take B2: the “log2 fold change of degron read counts” value runs as follows: under setting [1], -3.11; under setting [2], -2.68; under setting [3], -1.79; (compound: thalidomide) -2.7.

B3: 46F_47I_49N_50Q_52G_53R_54A_55F_67L_, Q9UKT9 (peptide)
chain: FICNQCGRAFTQKGNLLRHIKL
Consider B3, for which the “log2 fold change of degron read counts” value under setting [1] is -2.99, the “log2 fold change of degron read counts” value under setting [2] was -3.18, the “log2 fold change of degron read counts” value under setting [3] was -3.02 and the “log2 fold change of degron read counts” value (compound: thalidomide) was -2.57.

B4: 46F_47G_49N_50Q_52G_53A_54H_55F_67L_, Q9UKT9 (peptide)
chain: FGCNQCGAHFTQKGNLLRHIKL
For the sequence B4, the “log2 fold change of degron read counts” value under setting [1] is -2.35, the “log2 fold change of degron read counts” value under setting [2] was -2.82, the “log2 fold change of degron read counts” value under setting [3] was -1.79 and the “log2 fold change of degron read counts” value (compound: thalidomide) is -2.17.

B5: 46F_47R_49E_50I_52G_53H_54Q_55F_67L_, Q9UKT9 (peptide)
chain: FRCEICGHQFTQKGNLLRHIKL
For the sequence B5, the “log2 fold change of degron read counts” value is, setting by setting: under setting [1], -3.28; under setting [2], -3.74; under setting [3], -2.48; (compound: thalidomide) -2.14.

B6: 46F_47Q_49D_50V_52G_53A_54C_55F_67L_, Q9UKT9 (peptide)
chain: FQCDVCGACFTQKGNLLRHIKL
Turning to B6, the “log2 fold change of degron read counts” value was -1.14 under setting [1], 1.47 under setting [2], 0.493 under setting [3] and 3.01 (compound: thalidomide).

B7: 46F_47L_49S_50V_52G_53H_54L_55F_67L_, Q9UKT9 (peptide)
chain: FLCSVCGHLFTQKGNLLRHIKL
Regarding B7, the “log2 fold change of degron read counts” value is, setting by setting: under setting [1], -2.16; under setting [2], -2.42; under setting [3], -2.1; (compound: thalidomide) -2.

B8: 46L_47N_49P_50I_52G_53F_54Q_55C_67L_, Q9UKT9 (peptide)
chain: LNCPICGFQCTQKGNLLRHIKL
As for B8, the “log2 fold change of degron read counts” value under setting [1] amounted to 1.88, the “log2 fold change of degron read counts” value under setting [2] is 1.12, the “log2 fold change of degron read counts” value under setting [3] came to 0.537 and the “log2 fold change of degron read counts” value (compound: thalidomide) stood at 1.19.

B9: 46L_47K_49P_50I_52G_53F_54Q_55C_67L_, Q9UKT9 (peptide)
chain: LKCPICGFQCTQKGNLLRHIKL
Take B9: the “log2 fold change of degron read counts” value runs as follows: under setting [1], -0.0362; under setting [2], -1.47; under setting [3], -1.46; (compound: thalidomide) 0.648.

B10: 46L_47R_49P_50I_52G_53F_54Q_55C_67L_, Q9UKT9 (peptide)
chain: LRCPICGFQCTQKGNLLRHIKL
As for B10, the “log2 fold change of degron read counts” value reads like this: under setting [1], 0.722; under setting [2], 0.186; under setting [3], 1.12; (compound: thalidomide) 1.62.

B11: 46L_47T_49P_50I_52G_53F_54Q_55C_67L_, Q9UKT9 (peptide)
chain: LTCPICGFQCTQKGNLLRHIKL
Consider B11, for which the “log2 fold change of degron read counts” value under setting [1] was 0.773, the “log2 fold change of degron read counts” value under setting [2] came out at 2.5, the “log2 fold change of degron read counts” value under setting [3] turned out to be 2.25 and the “log2 fold change of degron read counts” value (compound: thalidomide) came out at 2.88.

B12: 46L_47F_49P_50I_52G_53F_54Q_55C_67L_, Q9UKT9 (peptide)
chain: LFCPICGFQCTQKGNLLRHIKL
With B12, the “log2 fold change of degron read counts” value amounted to 3.36 under setting [1], 3.29 under setting [2], 2.33 under setting [3] and 2.04 (compound: thalidomide).

B13: 46L_47M_49P_50I_52G_53F_54Q_55C_67L_, Q9UKT9 (peptide)
chain: LMCPICGFQCTQKGNLLRHIKL
Regarding B13, the “log2 fold change of degron read counts” value by setting is: under setting [1], 0.282; under setting [2], 1.65; under setting [3], 2.68; (compound: thalidomide) 2.37.

B14: 46L_47I_49P_50I_52G_53F_54Q_55C_67L_, Q9UKT9 (peptide)
chain: LICPICGFQCTQKGNLLRHIKL
Consider B14, for which the “log2 fold change of degron read counts” value stood at 0.317 under setting [1], 2.57 under setting [2], 2.11 under setting [3] and 2.94 (compound: thalidomide).

B15: 46L_47D_49P_50I_52G_53F_54Q_55C_67L_, Q9UKT9 (peptide)
chain: LDCPICGFQCTQKGNLLRHIKL
On to B15, for which the “log2 fold change of degron read counts” value is, setting by setting: under setting [1], 0.742; under setting [2], 0.239; under setting [3], 0.58; (compound: thalidomide) 1.8.

B16: 46L_47Q_49P_50I_52G_53F_54Q_55C_67L_, Q9UKT9 (peptide)
chain: LQCPICGFQCTQKGNLLRHIKL
Turning to B16, the “log2 fold change of degron read counts” value is, setting by setting: under setting [1], 1.01; under setting [2], 1.71; under setting [3], 1.77; (compound: thalidomide) 3.45.

B17: 46L_47W_49P_50I_52G_53F_54Q_55C_67L_, Q9UKT9 (peptide)
chain: LWCPICGFQCTQKGNLLRHIKL
As for B17, the “log2 fold change of degron read counts” value is, setting by setting: under setting [1], 3.21; under setting [2], 3.52; under setting [3], 2.81; (compound: thalidomide) 1.97.

B18: 46L_47C_49P_50I_52G_53F_54Q_55C_67L_, Q9UKT9 (peptide)
chain: LCCPICGFQCTQKGNLLRHIKL
Consider B18, for which the “log2 fold change of degron read counts” value came out at 2.04 under setting [1], 2.42 under setting [2], 2.76 under setting [3] and 2.48 (compound: thalidomide).

B19: 46L_47Y_49P_50I_52G_53F_54Q_55C_67L_, Q9UKT9 (peptide)
chain: LYCPICGFQCTQKGNLLRHIKL
With B19, the “log2 fold change of degron read counts” value reads like this: under setting [1], 3.45; under setting [2], 3.56; under setting [3], 2.59; (compound: thalidomide) 1.87.

B20: 46F_47M_49N_50V_52G_53A_54Q_55F_67L_, Q9UKT9 (peptide)
chain: FMCNVCGAQFTQKGNLLRHIKL
For B20, the “log2 fold change of degron read counts” value is -1.96 under setting [1], -1.18 under setting [2], 1.65 under setting [3] and -0.484 (compound: thalidomide).

B21: 46F_47Y_49N_50V_52G_53A_54E_55F_67L_, Q9UKT9 (peptide)
chain: FYCNVCGAEFTQKGNLLRHIKL
B21: the “log2 fold change of degron read counts” value by setting is: under setting [1], 0.141; under setting [2], -0.307; under setting [3], -0.204; (compound: thalidomide) -1.92.

B22: 46F_47D_49S_50V_52G_53H_54G_55F_67L_, Q9UKT9 (peptide)
chain: FDCSVCGHGFTQKGNLLRHIKL
With B22, the “log2 fold change of degron read counts” value runs as follows: under setting [1], -2.13; under setting [2], -2.49; under setting [3], -2.85; (compound: thalidomide) -2.61.

B23: 46F_47I_49E_50I_52G_53H_54P_55F_67L_, Q9UKT9 (peptide)
chain: FICEICGHPFTQKGNLLRHIKL
Turning to B23, the “log2 fold change of degron read counts” value is, setting by setting: under setting [1], -2.2; under setting [2], -1.74; under setting [3], -1.09; (compound: thalidomide) -0.749.

B24: 46F_47T_49N_50Q_52G_53A_54F_55F_67L_, Q9UKT9 (peptide)
chain: FTCNQCGAFFTQKGNLLRHIKL
Turning to B24, the “log2 fold change of degron read counts” value is -2.21 under setting [1], -2.47 under setting [2], -2.04 under setting [3] and -1.89 (compound: thalidomide).

B25: 46F_47M_49D_50Q_52G_53A_54M_55F_67L_, Q9UKT9 (peptide)
chain: FMCDQCGAMFTQKGNLLRHIKL
As to B25, the “log2 fold change of degron read counts” value reads like this: under setting [1], -2.85; under setting [2], -3.27; under setting [3], -1.88; (compound: thalidomide) -2.89.

B26: 46F_47V_49E_50I_52G_53R_54Y_55F_67L_, Q9UKT9 (peptide)
chain: FVCEICGRYFTQKGNLLRHIKL
For the sequence B26, the “log2 fold change of degron read counts” value under setting [1] was -1.62, the “log2 fold change of degron read counts” value under setting [2] was -1.93, the “log2 fold change of degron read counts” value under setting [3] is -1.15 and the “log2 fold change of degron read counts” value (compound: thalidomide) is -0.136.

B27: 46L_47G_49P_50I_52G_53F_54Q_55C_67L_, Q9UKT9 (peptide)
chain: LGCPICGFQCTQKGNLLRHIKL
With B27, the “log2 fold change of degron read counts” value under setting [1] worked out at 3.74, the “log2 fold change of degron read counts” value under setting [2] was 2.31, the “log2 fold change of degron read counts” value under setting [3] was found to be 1.15 and the “log2 fold change of degron read counts” value (compound: thalidomide) is 1.18.

B28: 46L_47S_49P_50I_52G_53F_54Q_55C_67L_, Q9UKT9 (peptide)
chain: LSCPICGFQCTQKGNLLRHIKL
Regarding B28, the “log2 fold change of degron read counts” value under setting [1] amounted to 2.31, the “log2 fold change of degron read counts” value under setting [2] is 2.18, the “log2 fold change of degron read counts” value under setting [3] is 1.54 and the “log2 fold change of degron read counts” value (compound: thalidomide) is 1.93.

B29: 46L_47A_49P_50I_52G_53F_54Q_55C_67L_, Q9UKT9 (peptide)
chain: LACPICGFQCTQKGNLLRHIKL
As to B29, the “log2 fold change of degron read counts” value under setting [1] was found to be 3.44, the “log2 fold change of degron read counts” value under setting [2] came out at 2.59, the “log2 fold change of degron read counts” value under setting [3] came to 1.86 and the “log2 fold change of degron read counts” value (compound: thalidomide) stood at 1.78.

B30: 46L_47V_49P_50I_52G_53F_54Q_55C_67L_, Q9UKT9 (peptide)
chain: LVCPICGFQCTQKGNLLRHIKL
For B30, the “log2 fold change of degron read counts” value runs as follows: under setting [1], 1.16; under setting [2], 2.72; under setting [3], 2.04; (compound: thalidomide) 3.09.

B31: 46L_47H_49P_50I_52G_53F_54Q_55C_67L_, Q9UKT9 (peptide)
chain: LHCPICGFQCTQKGNLLRHIKL
On to B31, for which the “log2 fold change of degron read counts” value was determined as 2.57 under setting [1], 2.67 under setting [2], 2.36 under setting [3] and 1.96 (compound: thalidomide).

B32: 46L_47E_49P_50I_52G_53F_54Q_55C_67L_, Q9UKT9 (peptide)
chain: LECPICGFQCTQKGNLLRHIKL
As to B32, the “log2 fold change of degron read counts” value is, setting by setting: under setting [1], -0.146; under setting [2], -0.246; under setting [3], 2.16; (compound: thalidomide) 3.16.
